Assay results taken from PubChem BioAssay (NCI).
About 79,000 compounds went through this panel and 15% of them were active in at least one assay; those are over-represented in the sample as a whole. Active and inactive are the calls of the source. Cut-off read from the data, not from the text of the source: active = growth inhibition above about 70%; inactive = the rest.

Legend:
[1] = NCI Yeast Anticancer Drug Screen. Data for the rad50 strain (AID 155);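 note: 0% = growth of vehicle-only cultures of the same strain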; settings: S. cerevisiae rad50 strain growth inhibition, hits give high values
In short: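 Vehicle-treated cultures provide the reference for the growth inhibition reported for compound-exposed, repair-deficient yeast.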

[2] = NCI Yeast Anticancer Drug Screen. Data for the mec2-1 strain (AID 157); settings: S. cerevisiae mec2-1 strain, hits give high values
In short: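 mec2-1 yeast strain, carrying an alteration in DNA damage repair or cell cycle control, was exposed to compounds; growth inhibition was measured relative to vehicle-treated controls.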

[3] = NCI Yeast Anticancer Drug Screen. Data for the sgs1 mgt1 strain (AID 161);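 note: 0% = growth of cultures given vehicle only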; settings: S. cerevisiae sgs1 mgt1 strain, hits give high values
In short: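 Yeast cells carrying a defined DNA-repair defect were exposed to test compounds. Growth inhibition was measured relative to vehicle-treated controls.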

[4] = NCI Yeast Anticancer Drug Screen. Data for the cln2 rad14 strain (AID 165);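 note: 0% = growth equal to vehicle treated cultures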; settings: S. cerevisiae cln2 rad14 strain, hits give high values
In short: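 Yeast carrying cln2 and rad14 alterations (cell cycle control and DNA damage repair) were exposed to compounds. Growth inhibition was measured against vehicle-treated controls.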

[5] = NCI Yeast Anticancer Drug Screen. Data for the bub3 strain (AID 167); settings: S. cerevisiae bub3 mutant strain, hits give high values
In short: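 Mutant yeast screening strain plus compound; vehicle-treated cultures serve as the 0% inhibition reference.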

[6] = NCI Yeast Anticancer Drug Screen. Data for the mlh1 rad18 strain (AID 175); settings: S. cerevisiae mlh1 rad18 strain growth inhibition, hits give high values
In short: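 Growth inhibition of the yeast strain was measured after compound exposure and expressed relative to vehicle-treated controls. The strain carries defined defects in DNA damage repair.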

[7] = at 5.0 µM (retest, dose inferred, filed as 0.5)
[8] = at 50.0 µM (retest, dose inferred, filed as 5.0)

| SMILES | growth inhibition [1, 7] | growth inhibition [1, 8] | growth inhibition ([1]; at 50.0 µM) | growth inhibition [2, 7] | growth inhibition [2, 8] | growth inhibition ([2]; at 50.0 µM) | growth inhibition [3, 7] | growth inhibition [3, 8] | growth inhibition ([3]; at 50.0 µM) | growth inhibition [4, 7] | growth inhibition [4, 8] | growth inhibition ([4]; at 50.0 µM) | growth inhibition [5, 7] | growth inhibition [5, 8] | growth inhibition ([5]; at 50.0 µM) | growth inhibition [6, 7] | growth inhibition [6, 8] | growth inhibition ([6]; at 50.0 µM) |
| --- | --- | --- | --- | --- | --- | --- | --- | --- | --- | --- | --- | --- | --- | --- | --- | --- | --- | --- |
| Cc1ccc2c(c1)C1(C)OC(C=CC1=O)O2 (centres undefined) | 88% (active) | 100% (active) | 88.2% (active) | 97% (active) | 99% (active) | 91% (active) | 91% (active) | 100% (active) | 91% (active) | 82% (active) | 99% (active) | 90.5% (active) | 97% (active) | 100% (active) | 87.8% (active) | 94% (active) | 99% (active) | – |
| COc1cccc2c1C(=O)c1c(O)c3c(c(O)c1C2=O)C[C@@](O)(C(C)=O)C[C@@H]3OC1CC(O)C(O)C(C)O1 (some centres undefined) | 45% (inactive) | 95% (active) | 84.7% (active) | 21% (inactive) | 94% (active) | 88.3% (active) | 25% (inactive) | 94% (active) | 85.2% (active) | 46% (inactive) | 90% (active) | 83.3% (active) | 34% (inactive) | 96% (active) | 85.3% (active) | 40% (inactive) | 93% (active) | – |
| CCCCCCCCCCS(=O)CC(CO)NC(=O)/C=C/c1c(C)[nH]c(=O)[nH]c1=O (centres undefined) | 35% (inactive) | 93% (active) | 86.2% (active) | 20% (inactive) | 94% (active) | 89.8% (active) | 68% (inactive) | 98% (active) | 88.7% (active) | 34% (inactive) | 89% (active) | 84.2% (active) | 50% (inactive) | 96% (active) | 88.3% (active) | 53% (inactive) | 92% (active) | – |
| O=C1C(Cl)=C(N2CCN(C3=C(Cl)C(=O)c4ccccc4C3=O)CC2)C(=O)c2ccccc21 | 26% (inactive) | 98% (active) | 84.4% (active) | 8% (inactive) | 99% (active) | 87.8% (active) | 44% (inactive) | 99% (active) | 88.7% (active) | 14% (inactive) | 98% (active) | 87.8% (active) | 39% (inactive) | 98% (active) | 87.9% (active) | 26% (inactive) | 98% (active) | – |
| COc1cc(OC)c(OC)cc1/C=C\c1ccnc2ccccc12 | 19% (inactive) | 73% (active) | 33.8% (inactive) | 13% (inactive) | 65% (inactive) | 37% (inactive) | 10% (inactive) | 88% (active) | 88.4% (active) | 18% (inactive) | 57% (inactive) | 41.5% (inactive) | 6% (inactive) | 79% (active) | 62.8% (inactive) | 13% (inactive) | 83% (active) | – |
| CCc1[nH]c(=O)nc(N)c1-c1ccc(N2CCCCC2)c([N+](=O)[O-])c1 | -11% (inactive) | -25% (inactive) | 89.8% (active) | -23% (inactive) | 1% (inactive) | 86.8% (active) | 0% (inactive) | -6% (inactive) | 90.8% (active) | -31% (inactive) | -25% (inactive) | 70.8% (active) | -25% (inactive) | -32% (inactive) | 71.4% (active) | -22% (inactive) | -12% (inactive) | 90.8% (active) |
| COc1cccc2c1C(=O)c1c(O)c3c(c(O)c1C2=O)C[C@@](O)(C(C)=O)C[C@@H]3OC1CC(N(C)C)C(O)C(C)O1 (some centres undefined) | 98% (active) | 98% (active) | 86.5% (active) | 98% (active) | 98% (active) | 90.3% (active) | 99% (active) | 99% (active) | 90.8% (active) | 96% (active) | 97% (active) | 90.2% (active) | 99% (active) | 99% (active) | 88% (active) | 97% (active) | 97% (active) | – |
| CC[C@@]1(OC(=O)C(N)CCCCN)C(=O)OCc2c1cc1n(c2=O)Cc2cc3ccccc3nc2-1 (some centres undefined) | 92% (active) | 95% (active) | 80.3% (active) | 44% (inactive) | 96% (active) | 83.9% (active) | 18% (inactive) | -11% (inactive) | 77.1% (active) | 13% (inactive) | -36% (inactive) | 45.5% (inactive) | 22% (inactive) | 30% (inactive) | 64.1% (inactive) | 48% (inactive) | 91% (active) | – |
| C/C(=N\NC(=S)N1CCN(c2ccccn2)CC1)c1nccs1 | 23% (inactive) | 98% (active) | 86.5% (active) | 43% (inactive) | 99% (active) | 91.6% (active) | 43% (inactive) | 99% (active) | 90.8% (active) | 52% (inactive) | 98% (active) | 89.5% (active) | 73% (active) | 99% (active) | 87.3% (active) | 38% (inactive) | 99% (active) | – |
